Only a selection was taken, and hits are over-represented in it overall.
Vaccinia mCherry – vaccinia inhibition (mCherry reporter) | Vaccinia virus mCherry reporter infection, fluorescence | 310,000 compounds, 0.63% hits | Potency, µM (top dose mostly 36.5 µM), hits mostly inhibitors; calls by dose curve; tested in A549 cells; note: nearly all actives have a fitted effect of over 35% in size
LASV entry inh – blocks Lassa virus binding to or entry into cells; 300,000 compounds, 1.2% hits; Potency, µM (titrated, usually from 37.9 µM), most hits filed as inhibitors; Lassa virus pseudotype entry inhibition, cell reporter; calls by dose curve; tested in HEK293 cells; note: nearly all actives have a fitted effect of over 50% in size
Cycloheximide cs – affects cycloheximide protein synthesis inhibition readout, counter-screen; max response, %; 300,000 compounds, 12% hits; cell reporter, cycloheximide protein synthesis inhibition counterscreen; AID 2314; in the data active = max response mostly above about 13%, no sharp cut-off; inactive = mostly below about 14%; note: read at 38.3 µM for the half of the compounds with a filed dose
Vaccinia Venus – inhibitors of vaccinia virus (Venus reporter). Vaccinia virus Venus reporter expression, fluorescence. Potency, µM (doses to about 36.5 µM), most hits filed as inhibitors. 330,000 compounds, 0.46% hits; calls by dose curve; tested in A549 cells; note: nearly all actives have a fitted effect of over 30% in size
Shiga inhibitor – Shiga toxin inhibition | 290,000 compounds, 9.2% hits | Vero cells, Shiga toxin protein synthesis inhibition reporter | inhibition, % at 38.7 µM; in the data active = inhibition mostly above about 28%, no sharp cut-off; inactive = mostly below about 43%
MARV entry inh – blocks Marburg virus binding to or entry into cells | Marburg virus pseudotyped entry inhibition, cell reporter | Potency, µM (titrated, usually from 37.8 µM), usual class: inhibitors | 300,000 compounds, 1.8% hits; calls by dose curve; tested in HEK293 cells
Numbers stand for hits; . = inactive; ? = inconclusive; / = not tested or not shown; + = active, no number; ! = not confirmed by another sample.

SMILES	Vaccinia mCherry	LASV entry inh	Cycloheximide cs	Vaccinia Venus	Shiga inhibitor	MARV entry inh
CC(=O)Nc1ccc(C(=O)N/N=C/c2cc(Br)cc(Br)c2O)cc1	.	?	.	.	.	10µM
COc1ccc(Br)cc1/C=N/Nc1ccccn1	/	/	.	/	.	/
Clc1ccc(-n2nnc(-c3cccnc3Cl)n2)cc1Cl	.	/	34.9	.	53.7	/
Nc1ccc(/C=C/c2ccnc3ccccc23)c(N)c1	.	/	/	.	/	/
CCn1c(SCC(=O)Nc2nc(-c3ccc(C)cc3)cs2)nnc1-c1ccccc1	/	?	.	/	.	?
Cc1cc(C)cc(COc2ccc3c(C)c(CC(=O)O)c(=O)oc3c2C)c1	.	.	.	.	.	.
CCOc1ccc(CC(=O)NCc2ccc3c(c2)CCN3C(C)=O)cc1OCC	.	.	/	.	/	/
O=C(/C=C/c1ccc(Br)cc1)c1ccc(NC(=O)c2ccco2)cc1	?	.	27.1	?	.	?
CC(C)Oc1ccc(C2C(C(=O)c3ccco3)=C(O)C(=O)N2Cc2cccnc2)cc1 (configuration not stated)	/	.	35	/	45	.
CCOC(=O)c1c(C)[nH]c(C(=O)OCC(=O)Nc2cc(Cl)ccc2OC)c1C	/	.	.	/	.	?
COc1ccc(-n2c(C)cc(/C=C3\SC(=S)NC3=O)c2C)cc1	?	/	.	.	.	/
O=C(CN1CCc2ccccc2C1)Nc1ccccc1N1CCCCCC1	/	.	.	/	.	18.3µM
C/C(=N/N=C/c1ccc(N(C)C)cc1)c1ccccc1	.	?	47.2	.	167.6	?
CCn1c(-c2ccc(-c3ccccc3)cc2)c[nH]c1=S	.	?	.	.	.	.
N#C/C(=C/c1ccc(N2CCCCC2)o1)C(=O)Nc1ccc(Cl)cc1	/	?	35	/	76	.
CCN1CCN(C(=O)c2cc(COc3ccc(C(C)=O)cc3OC)on2)CC1	.	?	42.7	.	75.0	?
O=C(CN1C(=O)c2ccccc2C1=O)NCCOc1ccccc1	/	/	.	/	.	/
O=C(NC1CCCCCCC1)NC1CCCCC1	.	?	26.1	?	.	.
Cc1ccc(OCc2nnc(N)s2)cc1C	.	?	21	.	59	.
Cc1ccc(NC(=O)/C=C/c2ccc([N+](=O)[O-])s2)cc1	.	10µM	26	.	+	14µM
Cn1cccc1C(=O)NCC1COc2ccccc2O1 (configuration not stated)	.	.	/	.	/	.
C=CCNc1nc(-c2sc(NC(C)=O)nc2C)cs1	/	.	40.9	/	132.0	.
O=c1c2sc3ccccc3c2n(Cc2ccccc2F)c(=O)n1CCc1ccccc1	.	?	/	.	/	.

Screening data as filed in PubChem BioAssay.
